Source: the supplement of paper PMC13380429

The molecules below were run on Vero E6 infected with SARS-CoV-2 (assay: morphology score (similarity to uninfected cells); higher = more like uninfected cells). Conditions: 24 h.

Row | Structure (SMILES) | morphology score
1 | C[C@@H]1CN(CC(=O)Nc2ccc3c(c2)Cc2cccc(-c4cc(=O)cc(N5CCOCC5)o4)c2S3)C[C@H](C)O1 (10 µM) | 0.618
2 | CC(C)(C(=O)O)c1ccc(C(=O)CCCN2CCC(OC(c3ccccc3)c3ccccc3)CC2)cc1 [carebastine] (10 µM) | 0.0702
3 | Cc1c(N)cccc1Cn1ccc(OCCc2cccs2)cc1=O (10 µM) | 0.0738
4 | CCNC(=O)[C@@H]1CCCN1C(=O)[C@H](CCCNC(=N)N)NC(=O)[C@H](CC(C)C)NC(=O)[C@@H](C)NC(=O)[C@H](Cc1ccc(O)cc1)NC(=O)[C@H](CO)NC(=O)[C@H](Cc1c[nH]c2ccccc12)NC(=O)[C@H](Cc1cnc[nH]1)NC(=O)[C@@H]1CCC(=O)N1 [alarelin] (10 µM) | -0.246
5 | Clc1cccc(/C=N/N=C/c2cccc(Cl)c2)c1 [3,3'-dichlorobenzaldazine] (10 µM) | 0.288
6 | COCCOc1ccc(N2CCN(CCn3ncc4c3nc(N)n3nc(-c5ccco5)nc43)CC2)cc1 [preladenant] (10 µM) | 0.0084
7 | CC(C)(O)C(=O)Nc1ccc([N+](=O)[O-])c(C(F)(F)F)c1 [2-hydroxyflutamide] (10 µM) | 0.0933
8 | Cn1cc(-c2ccncc2)c(-c2ccc(OCc3ccc4ccccc4n3)cc2)n1 (10 µM) | 0.927
9 | CCC(=O)NCC[C@@H]1CCc2ccc3c(c21)CCO3 [ramelteon] (10 µM) | 0.00565
10 | O=C(c1ccccc1)c1ccc2n1CCC2C(=O)O (centres undefined) [ketorolac] (10 µM) | 0.000781
11 | O=C(Oc1ccc(Br)cc1)N1CCN2CCC1CC2 (10 µM) | 0.273
12 | Cc1cccc(Nc2ccncc2S(=O)(=O)NC(=O)NC(C)C)c1 [torasemide] (10 µM) | 0.215
13 | Cc1ccc([N+](=O)[O-])cc1S(=O)(=O)N(C)/N=C/c1cnc2ccc(Br)cn12 (0.833333 µM) | 0.0254
14 | COc1ccc(C2C(=O)c3ccccc3C2=O)cc1 [anisindione] (10 µM) | -0.177
15 | CCC(C)n1ncn(-c2ccc(N3CCN(c4ccc(OCC5COC(Cn6cncn6)(c6ccc(Cl)cc6Cl)O5)cc4)CC3)cc2)c1=O (centres undefined) [itraconazole] (10 µM) | 0.0302
16 | Cn1c(=O)c2c(ncn2CC(=O)O)n(C)c1=O [acefylline] (10 µM) | 0.124
17 | O.O.O.O.O=C([O-])CC(O)(CC(=O)[O-])C(=O)[O-].[Li+].[Li+].[Li+] [lithium-citrate] (10 µM) | 0.239

Row | Structure (SMILES) | morphology score
18 | N#Cc1cc(F)cc(-c2nc(-c3ccc(F)cn3)no2)c1 (10 µM) | 0.136
19 | CC(Oc1ccc(O)cc1)(P(=O)(O)O)P(=O)(O)O (10 µM) | 0.0418
20 | CCCCCCOc1nsnc1C1=CCCN(C)C1 [xanomeline] (10 µM) | 0.44
21 | O=P(O)(O)C(O)(Cn1ccnc1)P(=O)(O)O [zoledronic-acid] (10 µM) | 0.0372
22 | Cc1ccc(Nc2c(F)cccc2Cl)c(CC(=O)O)c1 [lumiracoxib] (10 µM) | 0.182
23 | C[C@](O)(COc1ccc(C#N)cc1)C(=O)Nc1ccc(C#N)c(C(F)(F)F)c1 [ostarine] (10 µM) | 0.0725
24 | O=C(NO)c1ccc2[nH]c(=O)c(CCCc3ccccc3)nc2c1 (10 µM) | -0.0251
25 | Cc1ccc2c(Cl)cc(Cl)c(O)c2n1 [chlorquinaldol] (10 µM) | 0.0549
26 | c1cc2c3c(c1)c1c(n3CCNC2)CCCC1 (10 µM) | -0.0322
27 | CN1C(=O)CC[C@H]1c1cccnc1 [cotinine] (10 µM) | 0.0591
28 | CCCN1CCN(c2ccc(C(=O)NC3(C(=O)NCC#N)CCCCC3)cc2)CC1 [balicatib] (10 µM) | 0.59
29 | CCN1CCN(Cc2ccc(C(=O)Nc3ccc(C)c(Oc4ccc5c(c4)CC(=O)N5)c3)cc2C(F)(F)F)CC1 (0.833333 µM) | 0.0277
30 | CCCCCOC(=O)Nc1nc(=O)n([C@@H]2O[C@H](C)[C@@H](O)[C@H]2O)cc1F [capecitabine] (10 µM) | -0.208
31 | O=NN(CCCl)C(=O)NC1CCCCC1 [lomustine] (10 µM) | -0.0183
32 | COc1ccc2nc3cc(Cl)ccc3c(Nc3cc(CN4CCCC4)c(O)c(CN4CCCC4)c3)c2n1 [pyronaridine] (0.833333 µM) | 0.282
33 | O=C(c1ccc(/C=C/c2n[nH]c3ccccc23)cc1)N1CCNCC1 (10 µM) | 0.964
34 | Cc1c(-c2ccnn2C)cc(C(=O)NCc2ccc(S(C)(=O)=O)cn2)c(=O)n1-c1cccc(C(F)(F)F)c1 (10 µM) | 0.101
